31 molecules from PubChem BioAssay (NCATS) can be followed below.

Results filed as inconclusive are left out. The source made the active and inactive calls. Calls come from the whole dose curve; as a rule, active = well fitted inhibition curve with a large enough effect; inconclusive = small, poorly fitted or top-dose-only effect; inactive = flat fitted curve, though single readings scatter.
Potency is the fitted concentration of half-maximal effect.

System in the first experiment: not listed separately
The experiment in a line: qHTS profiling for inhibitors of Plasmodium falciparum proliferation (AID 504749).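 For activity, negative = inhibition: 0% = DMSO vehicle and full inhibition = artemisinin control.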 Note: nearly all actives have a fitted effect of over 60% in size. To be noted: P. falciparum in erythrocytes, SYBR Green DNA, 72 h; at 28.7 µM (top of the series); parasite line A. The essentials: (§1)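 Readout was DNA-dye fluorescence from lysed cultures, ex 485/em 535 nm. Parasitized red cells had grown 72 h with compound; data scaled between 0.29 uM artemisinin and DMSO wells and corrected using vehicle-only plates.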
As to `CN1CCN(C2=Nc3ccccc3Sc3ccc(Cl)cc32)CC1`, the activity, negative = inhibition was -8.05% (inactive).
The same measure, in the same setting: the value for `CC1=C(C(=O)O)N2C(=O)[C@@H](NC(=O)[C@H](N)c3ccccc3)[C@H]2SC1` was 3.04% (inactive); that for `CN(C)CCOC(c1ccc(Cl)cc1)c1ccccn1` (configuration not stated) was 5.62% (inactive); that for `O=[N+]([O-])c1cccc(S(=O)(=O)NCCNS(=O)(=O)c2cccc([N+](=O)[O-])c2)c1` was -25.4% (inactive).
As to `CC[N+](C)(CC)CCOC(=O)C(O)(c1ccccc1)C1CCCCC1` (configuration not stated), the activity, negative = inhibition was -48% (inactive).
`CO[C@]12C[C@@H](COC(=O)c3cncc(Br)c3)CN(C)[C@@H]1Cc1cn(C)c3cccc2c13`: the activity, negative = inhibition was -17.9% (inactive).

Staying with this experiment, now noted: P. falciparum in erythrocytes, SYBR Green DNA, 72 h; at 28.7 µM (top of the series); parasite line B.
`CN1CCN(C2=Nc3ccccc3Sc3ccc(Cl)cc32)CC1`: the activity, negative = inhibition is -25.1% (inactive).
As for `O=C(NC1CCN(CCc2c[nH]c3ccccc23)CC1)c1ccccc1`, the activity, negative = inhibition was -5.78% (inactive).
Turning to `CCNC(=O)/C=C/c1cccc(Br)c1`, the activity, negative = inhibition is -15.2% (inactive).
Turning to `CCCCCCCCCCCCOCCOCCOCCOCCOCCOCCOCCOCCOCCO`, the activity, negative = inhibition was -26% (inactive).
For `CN1CCN(c2c(F)cc3c(=O)c(C(=O)O)cn4c3c2SCC4)CC1`, the activity, negative = inhibition was -29% (inactive).
On to `Cn1c(=O)c2[nH]c(Br)nc2n(C)c1=O`, for which the activity, negative = inhibition was -4.72% (inactive).
The same measure, in the same setting: the figure for `OC(C#CCN1CCCC1)(c1ccccc1)c1ccccc1` is -24.9% (inactive).
Regarding `CN1CCC[C@@H]1CCO[C@](C)(c1ccccc1)c1ccc(Cl)cc1`, the activity, negative = inhibition was -15.8% (inactive).

Staying with this experiment, now noted: P. falciparum in erythrocytes, SYBR Green DNA, 72 h; parasite line B.
In the case of `CCCN(CCc1cccs1)[C@H]1CCc2c(O)cccc2C1`, the Potency is 4.47 µM (active).
On the same count and under the same terms, the figure for `Cc1ccc2c(Br)cc(Br)c(O)c2n1` is 12.6 µM (active).
Regarding `Oc1ccc(Cl)cc1Cc1cc(Cl)ccc1O`, the Potency was 11.2 µM (active).

A further experiment concerns 3D7. The experiment is described as above. The conditions noted are these: P. falciparum in erythrocytes, SYBR Green DNA, 72 h; series mostly up to 28.7 µM. The essentials:
as §1
Consider `CN1CCc2cccc3c2[C@H]1Cc1ccc(O)c(O)c1-3`, for which the Potency was 7.94 µM (active).
`CCCN(CCc1cccs1)[C@H]1CCc2c(O)cccc2C1`: the Potency was 14.1 µM (active).
Regarding `CC1=C(C(=O)O)N2C(=O)[C@@H](NC(=O)[C@H](N)c3ccccc3)[C@H]2SC1`, the Potency result was “inactive”.
Take `COc1ccc(C(=O)c2ccccc2O)c(O)c1`: the Potency result was “inactive”.
Same read-out and setting: the value for `COc1cc(N)c(Cl)cc1C(=O)NC1CCN(Cc2ccccc2)CC1` was “inactive”; that for `Cc1cc(CC(=O)O)c(C)n1-c1ccc(Cl)cc1` was “inactive”; that for `CN(C)CCOC(c1ccc(Cl)cc1)c1ccccn1` (configuration not stated) was “inactive”.
Consider `O=C(O)CCc1nc2ccccc2[nH]1`, for which the Potency is 0.0045 µM (active).
With `O=[N+]([O-])c1cccc(S(=O)(=O)NCCNS(=O)(=O)c2cccc([N+](=O)[O-])c2)c1`, the Potency result is “inactive”.
With `CCNC(=O)/C=C/c1cccc(Br)c1`, the Potency entry was “inactive”.
As to `CN1CCN(c2c(F)cc3c(=O)c(C(=O)O)cn4c3c2SCC4)CC1`, the Potency entry was “inactive”.
As to `Cn1c(=O)c2[nH]c(Br)nc2n(C)c1=O`, the Potency result is “inactive”.
Regarding `CO[C@]12C[C@@H](COC(=O)c3cncc(Br)c3)CN(C)[C@@H]1Cc1cn(C)c3cccc2c13`, the Potency entry was “inactive”.
The same measure, in the same setting: the value for `CC(C)(C)NC[C@H](O)COc1nsnc1N1CCOCC1` was 6.31 µM (active).
For `OC(C#CCN1CCCC1)(c1ccccc1)c1ccccc1`, the Potency result was “inactive”.
For `Oc1ccc(Cl)cc1Cc1cc(Cl)ccc1O`, the Potency result was “inactive”.
Take `CN1CCC[C@@H]1CCO[C@](C)(c1ccccc1)c1ccc(Cl)cc1`: the Potency result is “inactive”.

The next experiment relates to 7G8. Described as above. To be noted: P. falciparum in erythrocytes, SYBR Green DNA, 72 h; series mostly up to 28.7 µM. The essentials:
as §1
In the case of `CN1CCc2cccc3c2[C@H]1Cc1ccc(O)c(O)c1-3`, the Potency was 2.24 µM (active).
The same measure, in the same setting: the figure for `CCN(CC)CCOc1ccc2c(c1)C(=O)c1cc(OCCN(CC)CC)ccc1-2` is 7.94 µM (active); for `CCCN(CCc1cccs1)[C@H]1CCc2c(O)cccc2C1` it is 1 µM (active).
In the case of `CC(C)(Cc1c[nH]c2ccccc12)NCC(O)COc1ccccc1C#N` (configuration not stated), the Potency was 8.91 µM (active).
As for `CC1=C(C(=O)O)N2C(=O)[C@@H](NC(=O)[C@H](N)c3ccccc3)[C@H]2SC1`, the Potency entry was “inactive”.
As to `O=C(CN1CCN(Cc2ccc3c(c2)OCO3)CC1)N1c2ccccc2Sc2ccccc21`, the Potency was 7.94 µM (active).
For the molecule `O=S(c1cc(Cl)cc(Cl)c1O)c1cc(Cl)cc(Cl)c1O`, the Potency entry was “inactive”.
On to `COc1ccc(C(=O)c2ccccc2O)c(O)c1`, for which the Potency is 3.16 µM (active).
`Cc1cc(CC(=O)O)c(C)n1-c1ccc(Cl)cc1`: the Potency is 11.2 µM (active).
Same read-out and setting: the value for `CC(=O)O[C@]1(C(C)=O)CC[C@H]2[C@@H]3C=C(Cl)C4=CC(=O)CC[C@]4(C)[C@H]3CC[C@@]21C` was 11.2 µM (active); that for `O=C(NC1CCN(CCc2c[nH]c3ccccc23)CC1)c1ccccc1` was 10 µM (active).
Still for that read-out and setting: the value for `CC(C)(C)CC(C)(C)c1ccc(O)c(-n2nc3ccccc3n2)c1` was 5.01 µM (active); that for `Oc1c(Cl)cc(Cl)c(Cl)c1Cc1c(O)c(Cl)cc(Cl)c1Cl` was 4.47 µM (active); that for `CCNC(=O)/C=C/c1cccc(Br)c1` was “inactive”.
With `CCCCCCCCCCCCOCCOCCOCCOCCOCCOCCOCCOCCOCCO`, the Potency was 12.6 µM (active).
For `Cn1c(=O)c2[nH]c(Br)nc2n(C)c1=O`, the Potency entry was “inactive”.
Turning to `CC(C)(C)NC[C@H](O)COc1nsnc1N1CCOCC1`, the Potency is 0.631 µM (active).
As for `COC(=O)C(c1ccccc1Cl)N1CCc2sccc2C1` (configuration not stated), the Potency is 10 µM (active).
Turning to `OC(C#CCN1CCCC1)(c1ccccc1)c1ccccc1`, the Potency was 11.2 µM (active).
Still for that read-out and setting: the value for `CN(CCCN1c2ccccc2CCc2ccccc21)CC(=O)c1ccc(Cl)cc1` was 1.41 µM (active); that for `Cc1ccc2c(Br)cc(Br)c(O)c2n1` was 7.08 µM (active).
Take `Oc1ccc(Cl)cc1Cc1cc(Cl)ccc1O`: the Potency was 11.2 µM (active).
Still for that read-out and setting: the value for `CN1CCC[C@@H]1CCO[C@](C)(c1ccccc1)c1ccc(Cl)cc1` was 10 µM (active).
